# Results reported in PubChem BioAssay AID1159580 (chemical genetic matrix, 2015).
# The campaign covered roughly 5,500 compounds. About 2,000 (36%) were called active. Inconclusive results (about 18%) are left out. The list shows a part of the results. Values without a mark were called inactive. No stated cut-off is given here; in the data, active means normalized growth mostly below about 0.91 (no sharp cut-off); inconclusive means no clear call, values can overlap the other calls; inactive means mostly above about 0.92.
# Assay: chemical genetic growth profiling, strain panel (AID 1159580);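 further: tested at 20 µM; growth read once vehicle control cultures reached saturation at 30 °C; 1 = growth at the plate median or of vehicle wells; lower values mean less growth of the strain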
# Details: S. cerevisiae deletion strains, growth OD
structure (smiles),measurement,setting,value
CCOC(=O)C1C(=O)C=C(c2cccs2)CC1c1ccc(OC)c(OC)c1Cl (stereo unspecified),normalized growth,"locus YAL013W, strain DEP1, active compounds read low",0.988
same,normalized growth,"locus YBR229C, strain ROT2, active compounds read low",0.991
same,normalized growth,"locus YDL101C, strain DUN1, active compounds read low",0.995
same,normalized growth,"locus YDL134C, strain PPH21, active compounds read low",0.989
same,normalized growth,"locus YDR150W, strain NUM1, active compounds read low",0.968
same,normalized growth,"locus YEL061C, strain CIN8, active compounds read low",1.01
same,normalized growth,"locus YGR078C, strain PAC10, active compounds read low",0.979
same,normalized growth,"locus YHR030C, strain SLT2, active compounds read low",0.874
same,normalized growth,"locus YHR087W, strain rtc3, active compounds read low",0.998
same,normalized growth,"locus YJR043C, strain POL32, active compounds read low",0.983
same,normalized growth,"locus YJR075W, strain HOC1, active compounds read low",0.974
same,normalized growth,"locus YLR039C, strain RIC1, active compounds read low",0.863
same,normalized growth,"locus YLR058C, strain SHM2 (second series), active compounds read low",0.992
same,normalized growth,"locus YLR085C, strain ARP6, active compounds read low",1
same,normalized growth,"locus YLR262C, strain YPT6, active compounds read low",0.796 (active)
same,normalized growth,"locus YML094W, strain GIM5, active compounds read low",1.03
same,normalized growth,"locus YMR219W, strain ESC1, active compounds read low",0.993
same,normalized growth,"locus YMR263W, strain SAP30, active compounds read low",1.01
same,normalized growth,"locus YNL153C, strain GIM3, active compounds read low",0.988
same,normalized growth,"locus YNL298W, strain CLA4 (second series), active compounds read low",0.976
same,normalized growth,"locus YNL322C, strain KRE1, active compounds read low",0.993
same,normalized growth,"locus YNR030W, strain Alg12, active compounds read low",0.968
same,normalized growth,"locus YOL006C, strain TOP1, active compounds read low",0.895
same,normalized growth,"locus YPL055C, strain LGE1, active compounds read low",1.04
same,normalized growth,"locus YPL241C, strain CIN2, active compounds read low",1.01
same,normalized growth,"locus YPR135W, strain CTF4, active compounds read low",0.843
